In PubChem BioAssay (NCATS):
Records with an inconclusive call do not appear. Unmarked numbers belong to inactive results. Active and inactive are the calls of the source. The call rests on the fitted dose curve; in most records, active means well fitted inhibition curve with a large enough effect; inconclusive means small, poorly fitted or top-dose-only effect; inactive means flat fitted curve, though single readings scatter. *1 amine or outer side, *2 acyl side, *3 side chain or, on linkers, in order; H or OH if unused. Where a SMILES comes first, the peptide text is derived from it. [ ]: non-standard residue; d: D form. X7 = O=C([C@@H](CC(O)CCl)O[*:1])[*:2]; aIle = CC[C@@H](C)[C@H](N)C(=O)O; NMeV = CN[C@H](C(=O)O)C(C)C; NMeA = CN[C@@H](C)C(=O)O; βAla = NCCC(=O)O

experiment: P-glycoprotein substrates identified in KB-8-5-11 adenocarcinoma cell line, qHTS therapeutic library screen (AID 1346987); conditions: KB-8-5-11 (P-gp overexpressing) viability, CellTiter-Glo, 72 h; series mostly up to 44.5 µM; activity change, negative = cytotoxicity: at the top concentration; further: nearly all actives have a fitted effect of over 65% in size
Excerpt: The ATP-binding cassette transporters P-glycoprotein (P-gp) is known to limit brain penetration of many chemotherapy drugs. […] As such, we developed a high-throughput screen (HTS) to identify substrates of P-gp from a series of chemical libraries including the National Center for Advancing Translational Sciences Pharmaceutical Collection NPC, 2,816 compounds), testing a total of 10,804 compounds, most of which have known mechanisms of action. We used the CellTiter-Glo viability assay to test library compounds against the parental KB-3-1 human cervical adenocarcinoma cell line and the colchicine-selected sub-line KB-8-5-11 that over-expresses P-gp. KB-8-5-11 cells were also tested in the presence of a P-gp inhibitor (tariquidar) to assess reversability of transporter-mediated resistance. Of the tested compounds, a total of 90 P-gp substrates were identified including 55 newly identified P-gp substrates. Substrates were confirmed using an orthogonal killing assay against HEK-293 cells transfected with P-gp. As exemplars, we confirmed that […] (cyclin-dependent kinase inhibitor); AT9283, (Janus kinase 2/3 inhibitor); ispinesib (kinesin spindle protein inhibitor); gedatolisib (PKI-587, phosphoinositide 3-kinase/mammalian target of rampamycin inhibitor); GSK-690693 (AKT inhibitor); and KW-2478 (heat shock protein 90 inhibitor) were substrates , and direct ATPase stimulation was assessed. ABCG2 was also found to confer high levels of resistance to AT9283, GSK-690693 and gedatolisib, while ispinesib, AT7519 and KW-2478 were weaker substrates.
The HeLa derivative cell line, KB-3-1, and its colchicine-selected, P-gp-overexpressing subline, KB-8-5-11 were maintained in DMEM with 10% FCS and Pen/Strep with glutamine at 37 degree C in 5% CO2. For KB-8-5-11 cells, colchicine was added to the medium at a concentration of 100 ng/mL. HEK-293 cells transfected with empty vector (pcDNA) or vector containing human ABCB1 (MDR-19) or ABCG2 (R-5) have been described previously (Robey, Lin, Qiu, Chan & Bates, 2011) and were maintained in EMEM supplemented with 10% FCS, Pen/Strep and glutamine with 2 mg/ml G418 to select for the expression of the transporter. Cultures were confirmed to be free of mycoplasma infection using the MycoAlert Mycoplasma Detection Kit (Lonza, Walkersville, MD). For the screen, assay medium was identical to culture medium except for KB-8-5-11 where colchicine was excluded from the medium.
All cell lines were plated into 1536-well plates at 500 cells/well in 5 uL media. Compounds were then pinned in dose-response using a 1536-head pin tool (Kalypsis, San Diego, CA) and plates were incubated at 37 degree C in 5% CO2 for an additional 72 h. CellTiter-Glo reagent (Promega) was dispensed into the wells, incubated for 5 min and luminescence was read on a ViewLux instrument (Perkin-Elmer). Cytotoxic compounds were defined as those that yielded a curve class of -1.1, -1.2, -2.1, -2.2, -2.3, or -2.4, a maximum response of >50% and an AC50 of < 10 uM. Cherry-picked hits from screening analysis were tested with both the KB pair of cell lines, and the pcDNA (empty vector control) and MDR-19 (P-gp overexpressing) pair were tested, in the absence and presence of tariquidar.
On the % scale 0 is the no-effect control and ±100 the full control effect; potency means the concentration at half of the fitted maximal effect.

| SMILES | outcome | activity change, negative = cytotoxicity | Potency |
| --- | --- | --- | --- |
| COc1cc(O)c2c(c1)/C=C/C[C@@H](O)[C@@H](O)C(=O)CCC[C@H](C)OC2=O | inactive | – | – |
| CC1CCCC(=O)CCC/C=C/c2cc(O)cc(O)c2C(=O)O1 (stereo not given) | – | 3.42% | – |
| CCC(=O)O[C@H]1[C@@H](N2CCCCC2)C[C@H]2[C@@H]3CC[C@H]4C[C@H](OC(C)=O)[C@@H](N5CCCCC5)C[C@]4(C)[C@H]3CC[C@@]21C | – | -16.8% | – |
| CC1CCCC(O)CCC/C=C/c2cc(O)cc(O)c2C(=O)O1 (stereo not given) | – | -11.3% | – |
| C[C@H]1O[C@@H](n2cnc3c(N)ncnc32)C[C@@H]1O | inactive | – | – |
| COc1cc([C@@H]2c3cc4c(cc3[C@@H](O)[C@H]3COC(=O)[C@H]23)OCO4)cc(OC)c1O | – | – | 651 nM (active) |
| CCC(=O)O[C@](Cc1ccccc1)(c1ccccc1)[C@H](C)CN(C)C | – | – | 20000 nM (active) |
| CN1Cc2c(ccc3c2OCO3)[C@@H]2[C@H]1c1cc3c(cc1C[C@@H]2O)OCO3 | – | – | 1610 nM (active) |
| CN(Cc1cccc(-c2ccncc2)c1)C(=O)Oc1ccc(-c2ccc(C(N)=O)cc2)cc1 | – | -23.9% | – |
| CCN1C[C@]2(COC)CC[C@H](O)[C@@]34C5C[C@@H]6[C@@H](OC)C[C@@](OC(C)=O)(C5[C@@H]6OC(C)=O)[C@H]([C@H](OC)C23)[C@@H]14 (stereo not given in full) | – | -21.4% [at 17.3 µM] | – |
| CC1=CC2/C=C(\C)CCC(O)C(O)/C=C/C(=O)OC23C(=O)NC(CC(C)C)C3C1C (stereo not given) | – | 2.8% [at 17.3 µM] | – |
| NNC(=O)c1nn(Cc2ccc(Cl)cc2Cl)c2ccccc12 | – | -18.8% | – |
| Cc1c(N2C(=O)[C@@H]3[C@H](O)CCN3C2=O)ccc(C#N)c1Cl | – | 8.5% | – |
| CC(=O)OC[C@]12C[C@H](OC(=O)CC(C)C)C(C)=C[C@H]1O[C@@H]1[C@H](O)[C@@H](O)[C@@]2(C)[C@]12CO2 | – | – | 112 nM (active) |
| C=CC/C=C\C/C=C\CCCCCCCc1cc(O)cc(O)c1 | – | -10.9% | – |
| CC(=O)NCCCOc1ccc(C(=O)N2CCC(N3C(=O)CCc4ccccc43)CC2)cc1 | inactive | – | – |
| COC(=O)[C@@]1(C)C(=O)C=C[C@]2(C)c3c(O)cc(C(C)C)cc3[C@H](O)[C@@H](OC(C)=O)C12 (stereo not given in full) | – | -18.2% [at 17.3 µM] | – |
| COc1ccc(OC)c(C[C@H](C)N)c1 | – | -15.9% [at 93.4 µM] | – |
| CCC1NC(=O)C2C(Cl)C(Cl)CN2C(=O)C(CC)NC(=O)CC(c2ccccc2)NC(=O)C(CO)NC1=O (stereo not given) | – | 2.04% [at 17.3 µM] | – |
| C[C@@H](N)C(=O)c1ccccc1 | – | 2.27% [at 93.4 µM] | – |

| SMILES | outcome | activity change, negative = cytotoxicity | Potency |
| --- | --- | --- | --- |
| C[C@H]1CCC/C=C/C2C[C@H](O)C[C@H]2[C@H](O)/C=C/C(=O)O1 (stereo not given in full) | – | – | 184 nM (active) |
| COC[C@]12CN(C)C3C4[C@H](OC)[C@H]1C3(C(OC)C[C@H]2O)[C@H]1C[C@@]2(O)[C@H](OC(=O)c3ccccc3)[C@@H]1[C@]4(O)[C@@H](O)[C@@H]2OC (stereo not given in full) | inactive | – | – |
| C[C@@H]1C[C@@H](O)[C@]2(O)O[C@@H]3C[C@@]4(C=O)C(CC[C@@H]5C4CC[C@]4(C)[C@@H](C6=CC(=O)OC6)CC[C@]54O)C[C@H]3O[C@@H]2O1 (stereo not given in full) | – | – | 63.2 nM (active) |
| Cc1cccc([C@H](C)c2cnc[nH]2)c1C | – | -22.1% [at 93.4 µM] | – |
| CC(=O)O[C@H]1CC[C@@]2(CI)C(=CC[C@@H]3[C@@H]2CC[C@]2(C)C(=O)CC[C@@H]32)C1 | – | 3.18% | – |
| C/C=C1/CN2CC[C@]34C(=Nc5ccccc53)[C@@H]2C[C@@H]1[C@H]4C(=O)OC | – | -1.5% | – |
| Cc1cccc(NC(=O)NC2N=C(c3ccccc3)c3ccccc3N(CC(=O)c3ccccc3C)C2=O)c1 (stereo not given) | – | -7.57% | – |
| CO[C@H]1[C@H](O)[C@H](O[C@H]2CC[C@]3(C=O)C4CC[C@]5(C)[C@H](C6=CC(=O)OC6)CC[C@]5(O)C4CC[C@@H]3C2)O[C@@H](C)[C@@H]1O (stereo not given in full) | – | – | 25.2 nM (active) |
| CO[C@H]1C[C@H](O[C@H]2CC[C@]3(CO)[C@H]4CC[C@]5(C)[C@@H](C6=CC(=O)OC6)CC[C@]5(O)[C@@H]4CC[C@]3(O)C2)O[C@H](C)[C@H]1O | – | – | 22.4 nM (active) |
| C[C@]12CC[C@H](O[C@@H]3O[C@H](CO)[C@@H](O)[C@H](O)[C@H]3O)CC1CC[C@@H]1C2CC[C@]2(C)[C@@H](C3=CC(=O)OC3)CC[C@]12O (stereo not given in full) | – | – | 6320 nM (active) |
| C[C@@H]1[C@H]2Cc3ccc(O)cc3[C@]1(C)CCN2C | – | -5.37% [at 163 µM] | – |
| COc1ccc2c(c1)c(CCN(C)C)cn2S(=O)(=O)c1ccccc1 | – | -19.2% | – |
| CC1=CC2/C=C(\C)CCC(O)C(O)C(O)CC(=O)C23C(=O)NC(CC(C)C)C3C1C (stereo not given) | – | -21.2% [at 17.3 µM] | – |
| CN1C(=O)[C@]23CC4C(C)(C)[C@@]5(C[C@@]41CN2CC[C@@]3(C)O)C(=O)Nc1c5ccc2c1OC=CC(C)(C)O2 (stereo not given in full) | – | -3.03% [at 17.3 µM] | – |
| C[C@]12CC[C@H](O)C[C@@H]1CC[C@@H]1[C@@H]2CC[C@]2(C)[C@@H](C3=CC(=O)OC3)CC[C@]12O | – | – | 11400 nM (active) |
| CCCCNC(C)(C)[P+](=O)O | – | -1.81% | – |
| CC[C@@H](C)[C@@H]1NC(=O)[C@@H]2CCCN2C(=O)[C@@H](CC(O)CCl)OC(=O)CCNC(=O)[C@H](C)N(C)C(=O)[C@H](C(C)C)N(C)C1=O (stereo not given in full) (cyclo([NMeA][βAla][X7]P[aIle][NMeV])) | – | -1.52% [at 17.3 µM] | – |
| CC(=O)N1N=C(c2ccc(N)cc2)c2cc3c(cc2C[C@H]1C)OCO3 | – | -6.09% | – |
| CCOC(=O)c1ccnc2cc(C(OCCN3CCCCC3)c3ccccc3Cl)sc12 (stereo not given) | – | -8.83% | – |
| COC1CC(O[C@H]2CC[C@@]3(C)C(CCC4C3CC[C@]3(C)[C@@H](C5=CC(=O)OC5)CC[C@]43O)C2)OC(C)C1O (stereo not given in full) | – | – | 100 nM (active) |
